Data as given in PubChem BioAssay AID626 (Vanderbilt High Throughput Screening Facility, 2007).
The whole screen tested about 64,000 compounds, of which about 1,900 (3%) were called active.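 How the source made its calls: active means fluorescence rise, raw or as B-score row- and column-corrected plate score, outside the 99.7% band of its plate's samples, either direction; inactive means the rest.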 The full list was thinned out, with actives kept by preference.

system: Muscarinic acetylcholine receptor M1; assay: M1 muscarinic receptor agonists, primary screen, CHO-M1 cells, Fluo-4 calcium, agonist mode (AID 626); conditions: Fluo-4 calcium fluorescence, at 10 µM, hits give high values

B-score, inactive:
CC1Cc2ccccc2N1C(=O)CSc1nc2ccccc2o1 (stereo not given) 0.106, Cc1cc(C)cc(OCc2nnc(SCC(=O)Nc3ccccc3)o2)c1 0.534, O=C(c1ccccc1)c1cccn1CC(=O)N1CCN(c2ccc(F)cc2)CC1 -0.56, CC(C)(C)NC(=O)c1cc(NC(=O)c2ccco2)cc(NC(=O)c2ccco2)c1 4.57, CCCn1c(=O)c(-c2ccccc2)c(O)c2ccccc21 0.287, Cc1cc(C(F)(F)F)c(C#N)c(SCC(=O)NC2CC2)n1 0.0289, CCCOC(=O)Nc1ccccc1C(N)=O -0.00513, O=C(Oc1ccc2c(c1)CCC2)N1CCOCC1 -0.594, O=C1c2ccccc2C(=O)N1CCc1nn[nH]n1 0.641, CCOC(=O)N1CCN(C(=O)CSc2nnc(-c3c[nH]c4ccccc34)n2CCOC)CC1 0.791, O=C(Nc1ccccc1N1CCN(c2ccccc2)CC1)c1cccc(F)c1 -0.048, Cc1ccc(SCCN2C(=O)NC(C)(C)C2=O)cc1 0.397, CCOc1ccc(NC(=O)N2CCN(CC)CC2)cc1 -1.38, CC(C)C(NC(=O)OCc1ccccc1)C(=O)OCC(=O)N1C(C)CCCC1C (stereo not given) -0.582, O=C(Nc1ccccc1)c1cccnc1Nc1ccccc1 1.29, CC12C(=O)N(n3cnnc3)C(=O)C1C1C=CC2C1 (stereo not given) 0.0714, O=C(c1cccs1)N1CCN(Cc2ccc3c(c2)OCO3)CC1 0.609, N/C(=N\c1nc2ccccc2o1)NC(=O)C(Cc1ccccc1)N1C(=O)c2ccccc2C1=O (stereo not given) 2.31, Cc1ccc2oc(=O)c3cnn(CC(=O)N4CCCCCC4)c3c2c1 0.0625, CC(=O)NC1CC2CCCC(C1)N2CC(=O)Nc1ccccc1 (stereo not given) -1.24, Cc1cccn2c(=O)c3cc(C#N)c(=O)n(CCCN4CCOCC4)c3nc12 -0.675, Cc1ccc(-n2ncc3c(N4CCN(c5ccc(F)cc5)CC4)ncnc32)c(C)c1 -0.824, O=C(Nc1c(-c2ccccc2)nc2c(Br)cc(Br)cn12)c1ccco1 1.35, N#Cc1nc(-c2ccc(OCc3ccccc3)cc2)oc1NCCCN1CCOCC1 1.06, CCOC(=O)N1CCN(Cc2oc(CO)cc(=O)c2O)CC1 0.262, COc1ccc(N2CCN(C(=O)CSc3nc4cc(OC)c(OC)cc4cc3C#N)CC2)cc1 -0.487, CCN(CC)CCN1C(=O)C(=O)/C(=C(/O)c2ccc(OC)c(OC)c2)C1c1ccccn1 (stereo not given) -0.817, O=C(c1ccco1)N1CCN(C(=O)C2CC(c3ccc(Cl)c(Cl)c3)=NO2)CC1 (stereo not given) -0.464, Cc1nnc(SCC(=O)NCc2cccs2)[nH]c1=O 0.134, Cc1noc(C)c1C(=O)OCC(=O)/C=C1\N(C)c2ccccc2C1(C)C -1.21, O=S(=O)(Nc1ccc2nc(-c3ccco3)[nH]c2c1)c1ccccc1 -0.0329, CCCc1cc(=O)oc2c(C)c(O)c(CN3CCCCC3)cc12 0.177, CCOC(=O)c1ccc(NC(=O)Cn2nnc(-c3ccc(C)cc3)n2)cc1 -0.837, CC1(C)CC(O)C(CCC(O)c2ccccc2)C(C)(C)N1 (stereo not given) 2.64, COc1ccc(CN(C(=O)c2cccs2)c2nccs2)cc1OC -0.233, O=C(CSc1nnc(-c2ccco2)n1-c1ccccc1)NCCc1ccccc1 0.164, CCCCn1c(SCC(=O)NCC2CCCO2)nc2ccc(N3CCOCC3)cc2c1=O (stereo not given) 0.658, COc1ccc(S(=O)(=O)N2CCC(C(=O)N3CCc4ccccc4C3)CC2)cc1OC 0.201, CCC1=C(C(=O)OC)C(c2cc(OC)ccc2OC)C(C#N)=C(N)O1 (stereo not given) -0.762, O=S(=O)(N1CCOCC1)N1CCN(c2ccccc2F)CC1 0.0546

B-score, active:
CCn1c(NCCc2ccc(OC)c(OC)c2)nc2c1c(=O)n(C)c(=O)n2C 3.33, CC(C)OCCCNc1ncnc2c1[nH]c1ccc(F)cc12 16.6, CCOc1ccc2[nH]c(=O)c(CN(Cc3nnnn3Cc3ccccc3)CC3CCCO3)cc2c1 (stereo not given) 3.01, C(=N\n1cnnc1)/c1cccnc1 7.81, c1ccc2c(c1)OCC(CNc1ncnc3nc[nH]c13)O2 (stereo not given) 104, COc1cccc2c(C)c(C(=O)O)[nH]c12 -2.07, CN1C(=O)c2ccc(NC(=O)c3c(F)c(F)c(F)c(F)c3F)cc2C1=O 4.34, Cc1cc2cc(CN(Cc3cccs3)Cc3nnnn3CC3CCCO3)c(=O)[nH]c2cc1C (stereo not given) 6.85, CC(NC(=O)CSc1nc2c(cc1C#N)CN(C)CC2)c1ccccc1 (stereo not given) 6.81, CC(=O)OC(C)C[N+](C)(C)C (stereo not given) 53.8
